Data on seven sequences can be found in the supplement of paper PMC6555819.

What all share (experiment): PBM binding z-score (relative to random genomic background probes); higher = stronger binding; sequences stand for … in GC…GCGATTGACAGCGTAGAATGAAGG
Assay [1] concerns FXR:RXRa (NR concentration 270 nM, RXRa partner concentration 90 nM). The essentials:
(§1)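 Binding z-scores were set against random background probes. The data came from custom Agilent 4×180K protein-binding microarrays carrying double-stranded probes with 34-nt variable regions, incubated 1 h with ligand-free nuclear receptor dimers. Partner-specific antibodies detected binding, and scanned fluorescence was regression-normalized.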

Assay [2] has as its system LXRa:RXRa (NR concentration 270 nM, RXRa partner concentration 90 nM). Put shortly:
as §1

The test system of assay [3] is LXRa homodimer (NR concentration 270 nM). Put shortly:
as §1

The test system of assay [4] is LXRb:RXRa (NR concentration 270 nM, RXRa partner concentration 90 nM). Put shortly:
as §1

In assay [5] the test system is LXRb homodimer (NR concentration 270 nM). The essentials:
as §1

Assay [6] relates to PPARa:RXRa (NR concentration 270 nM, RXRa partner concentration 90 nM). Put shortly:
as §1

Assay [7] deals with PPARg:RXRa (NR concentration 180 nM, RXRa partner concentration 90 nM). Put shortly: as §1
Assay [8] deals with PPARg:RXRa 270nM:90nM, anti-RXR (NR concentration 270 nM, RXRa partner concentration 90 nM). The essentials:
as §1

The test system of assay [9] is PPARg:RXRa 30nM:10nM, anti-RXR (NR concentration 30 nM, RXRa partner concentration 10 nM). The essentials: as §1
The subject of assay [10] is PPARg:RXRa 90nM:30nM, anti-RXR (NR concentration 90 nM, RXRa partner concentration 30 nM). The essentials:
as §1

Assay [11] has as its system PPARg:RXRa DBDmut IVT, anti-RXR (DBD mutation: RXRa K156A/R161A, NR concentration 270 nM, RXRa partner concentration 90 nM). The essentials: as §1
Assay [12] concerns PPARg:RXRa IVT, anti-PPARg (NR concentration 270 nM, RXRa partner concentration 90 nM). The essentials:
as §1

Assay [13] relates to PPARg DBDmut:RXRa IVT, anti-PPARg (DBD mutation: PPARg1 K132A/R137A, NR concentration 270 nM, RXRa partner concentration 90 nM). The essentials: as §1
Assay [14] has as its system PPARg DBDmut IVT, anti-PPARg (DBD mutation: PPARg1 K132A/R137A, NR concentration 270 nM). The essentials:
as §1

Assay [15] relates to PPARg homodimer (NR concentration 180 nM). The essentials:
as §1

Assay [16] has as its system PXR:RXRa (NR concentration 270 nM, RXRa partner concentration 90 nM). Put shortly: as §1
In assay [17] the test system is PXR homodimer (NR concentration 270 nM). Put shortly:
as §1

Assay [18] concerns RARa:RXR (NR concentration 270 nM, RXRa partner concentration 90 nM). Put shortly: as §1
Assay [19] deals with RARa homodimer (NR concentration 270 nM). Put shortly:
as §1

Assay [20] deals with RARb:RXRa (NR concentration 270 nM, RXRa partner concentration 90 nM). Put shortly: as §1

Regarding CGATCTAGGTCAAGGACAGTGAATCTCCGCACGC, the PBM binding z-score in assay [1] was 3.25; in assay [2], 2.07; in assay [3], 0.0913; in assay [4], 1.3; in [5] it was -0.135; in assay [6], 4.43. Besides, the PBM binding z-score in assay [7] was 7.27; in assay [8], 5.87; in [9], 3.68; in [10], 5.55; in assay [11], 7.91; in assay [12] it was 8.16. Also, the PBM binding z-score was 4.56 in assay [13]; 2.13 in assay [14]; 2.28 in [15]; 0.815 in assay [16]; 0.057 in assay [17]; 2.01 in assay [18]. Further, the PBM binding z-score in [19] was 0.269; in assay [20], 3.87.

On to CAGCCTACGTCAGGGCCAGTATAGGAGGAACGTT, for which the PBM binding z-score is -0.299 in assay [1]; -0.664 in assay [2]; -0.318 in [3]; -0.547 in [4]; -1.11 in assay [5]; -0.518 in [6]. Moreover, the PBM binding z-score in [7] is 0.171; in assay [8], -0.999; in [9], -0.483; in [10], -0.832; in assay [11], -0.745; in [12], -0.587. Further, the PBM binding z-score in [13] is -0.356; in assay [14] it was -0.405; in assay [15], -0.116; in assay [16], -0.512; in [17], -0.548; in [18], 0.00174. The figures for the PBM binding z-score in [19] and in assay [20] were -0.296 and -0.405, respectively.

For the sequence CCTAGCATGCCAATCTGGGTCACTCAAGGCTTGA, the PBM binding z-score was 0.636 in assay [1]; 1.12 in assay [2]; -0.371 in assay [3]; 0.998 in [4]; -0.652 in [5]; 3.3 in assay [6]. Further, the PBM binding z-score in assay [7] was 2.23; in assay [8], 2.25; in assay [9], -0.035; in assay [10], 1.26; in assay [11] it was 3.67; in assay [12], 4.84. Further, the PBM binding z-score in assay [13] was 0.133; in assay [14], -0.458; in [15], 0.737; in assay [16], 0.913; in assay [17], -0.249; in [18], 1.65. For the same sequence, the PBM binding z-score in assay [19] is -0.219; in assay [20] it was 1.16.

Take CCTATAAGTTGACCATAAGGGCAACCGAAGCTCG: the PBM binding z-score in assay [1] stood at 1.36; in assay [2] it was 0.588; in assay [3], 0.467; in [4] it was 0.379; in assay [5], 0.387; in [6], 0.93. Moreover, the PBM binding z-score in [7] is 0.632; in assay [8], 0.292; in assay [9], 0.0132; in assay [10], -0.0263; in assay [11], 0.357; in assay [12], 0.771. Besides, the PBM binding z-score in assay [13] is 0.17; in assay [14], -0.0168; in assay [15], 1.61; in assay [16], 0.964; in [17] it was 0.7; in assay [18] it was 1.23. The PBM binding z-score in [19] is 1.27; in assay [20], 1.8.

As to TCTACAGGGTCAAAGGCCAGAGTACGAATGTCGA, the PBM binding z-score in assay [1] came to 7.34; in assay [2] it was 4.67; in assay [3], 0.313; in assay [4], 4.11; in assay [5] it was 0.605; in assay [6] it was 5.99. Moreover, the PBM binding z-score in assay [7] was 7.62; in assay [8], 7.12; in assay [9], 5.3; in assay [10] it was 6.93; in assay [11], 2.69; in [12], 4.11. Besides, the PBM binding z-score in assay [13] stood at 0.545; in assay [14], 0.757; in assay [15], 1.6; in assay [16], 4.1; in [17], 0.202; in assay [18], 5.76. Further, the figures for the PBM binding z-score in [19] and in assay [20] were 0.385 and 4.29, respectively.

Turning to ACTAGCACGCCAAGTTTGGGTCACTCAAACAAAG, the PBM binding z-score was 0.0024 in assay [1]; -0.138 in assay [2]; -0.715 in assay [3]; 0.642 in assay [4]; -0.337 in [5]; 1.17 in assay [6]. Besides, the PBM binding z-score in assay [7] is -0.0065; in assay [8] it was -0.00833; in assay [9] it was -0.577; in [10], -0.34; in assay [11], -0.764; in assay [12], 0.325. Also, the PBM binding z-score is -0.643 in assay [13]; -0.578 in assay [14]; 0.00723 in assay [15]; 0.524 in assay [16]; -0.537 in assay [17]; 0.981 in [18]. Besides, the figures for the PBM binding z-score in assay [19] and in assay [20] were -0.534 and 1, respectively.

For the sequence CCGACTGGGGCAGAAAAGTTACCATACCATCCGG, the PBM binding z-score in assay [1] was -0.281; in assay [2], -0.694; in assay [3] it was -0.371; in assay [4] it was -0.55; in [5], -1.1; in assay [6], -0.413. For the same sequence, the PBM binding z-score is 0.56 in assay [7]; -0.294 in assay [8]; -0.571 in assay [9]; -0.517 in [10]; 1.36 in [11]; 0.746 in [12]. The PBM binding z-score is -1.85 in [13]; -1.61 in assay [14]; 0.0393 in assay [15]; -0.593 in assay [16]; -0.395 in [17]; -0.848 in assay [18]. Besides, the PBM binding z-score in assay [19] is 0.0243; in [20], -0.0999.
